Measured values reported in the supplement of paper PMC11001985.

Each target was assayed with C#CCNC(=O)CCSSCCC(=O)NCCc1ccc(C=O)c(C=O)c1 (assay: lysine labeling ratio R10:1 (500 µM / 50 µM probe), SILAC-ABPP in living cells; higher = lower intrinsic lysine reactivity toward the probe, active = 2 or less). Settings: HeLa; probe concentrations 500 vs 50 µM.
How it was run: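 Living SILAC light and heavy HeLa cells in PBS at room temperature were treated with an alkyne-tagged, disulfide-linked lysine probe at 50 µM or 500 µM, with forward and reverse label swaps. The mixed lysates were clicked to biotin-azide, digested with trypsin, captured on neutravidin, released with DTT, alkylated and run by LC-MS/MS on a TIMS-TOF Pro. R for each lysine is the filtered median high-probe/low-probe MS1 peptide ratio, taken again as the median over forward and reverse replicates. Any value above 20 is set to 20.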

Sequence of UniProt P02533 (P02533 whole entry): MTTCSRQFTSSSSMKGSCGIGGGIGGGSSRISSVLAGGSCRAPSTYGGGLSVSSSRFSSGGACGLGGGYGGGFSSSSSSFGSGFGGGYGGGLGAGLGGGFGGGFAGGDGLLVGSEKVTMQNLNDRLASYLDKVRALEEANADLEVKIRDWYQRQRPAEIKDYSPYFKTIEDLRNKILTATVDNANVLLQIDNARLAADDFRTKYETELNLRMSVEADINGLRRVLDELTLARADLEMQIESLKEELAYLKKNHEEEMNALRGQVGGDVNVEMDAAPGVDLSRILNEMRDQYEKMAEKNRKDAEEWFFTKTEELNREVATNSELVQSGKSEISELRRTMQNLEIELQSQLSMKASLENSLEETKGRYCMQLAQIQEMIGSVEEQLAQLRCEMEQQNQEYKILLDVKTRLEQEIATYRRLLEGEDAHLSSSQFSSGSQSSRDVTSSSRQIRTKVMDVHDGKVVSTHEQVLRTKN
Sequence of UniProt P35579 (P35579 whole entry): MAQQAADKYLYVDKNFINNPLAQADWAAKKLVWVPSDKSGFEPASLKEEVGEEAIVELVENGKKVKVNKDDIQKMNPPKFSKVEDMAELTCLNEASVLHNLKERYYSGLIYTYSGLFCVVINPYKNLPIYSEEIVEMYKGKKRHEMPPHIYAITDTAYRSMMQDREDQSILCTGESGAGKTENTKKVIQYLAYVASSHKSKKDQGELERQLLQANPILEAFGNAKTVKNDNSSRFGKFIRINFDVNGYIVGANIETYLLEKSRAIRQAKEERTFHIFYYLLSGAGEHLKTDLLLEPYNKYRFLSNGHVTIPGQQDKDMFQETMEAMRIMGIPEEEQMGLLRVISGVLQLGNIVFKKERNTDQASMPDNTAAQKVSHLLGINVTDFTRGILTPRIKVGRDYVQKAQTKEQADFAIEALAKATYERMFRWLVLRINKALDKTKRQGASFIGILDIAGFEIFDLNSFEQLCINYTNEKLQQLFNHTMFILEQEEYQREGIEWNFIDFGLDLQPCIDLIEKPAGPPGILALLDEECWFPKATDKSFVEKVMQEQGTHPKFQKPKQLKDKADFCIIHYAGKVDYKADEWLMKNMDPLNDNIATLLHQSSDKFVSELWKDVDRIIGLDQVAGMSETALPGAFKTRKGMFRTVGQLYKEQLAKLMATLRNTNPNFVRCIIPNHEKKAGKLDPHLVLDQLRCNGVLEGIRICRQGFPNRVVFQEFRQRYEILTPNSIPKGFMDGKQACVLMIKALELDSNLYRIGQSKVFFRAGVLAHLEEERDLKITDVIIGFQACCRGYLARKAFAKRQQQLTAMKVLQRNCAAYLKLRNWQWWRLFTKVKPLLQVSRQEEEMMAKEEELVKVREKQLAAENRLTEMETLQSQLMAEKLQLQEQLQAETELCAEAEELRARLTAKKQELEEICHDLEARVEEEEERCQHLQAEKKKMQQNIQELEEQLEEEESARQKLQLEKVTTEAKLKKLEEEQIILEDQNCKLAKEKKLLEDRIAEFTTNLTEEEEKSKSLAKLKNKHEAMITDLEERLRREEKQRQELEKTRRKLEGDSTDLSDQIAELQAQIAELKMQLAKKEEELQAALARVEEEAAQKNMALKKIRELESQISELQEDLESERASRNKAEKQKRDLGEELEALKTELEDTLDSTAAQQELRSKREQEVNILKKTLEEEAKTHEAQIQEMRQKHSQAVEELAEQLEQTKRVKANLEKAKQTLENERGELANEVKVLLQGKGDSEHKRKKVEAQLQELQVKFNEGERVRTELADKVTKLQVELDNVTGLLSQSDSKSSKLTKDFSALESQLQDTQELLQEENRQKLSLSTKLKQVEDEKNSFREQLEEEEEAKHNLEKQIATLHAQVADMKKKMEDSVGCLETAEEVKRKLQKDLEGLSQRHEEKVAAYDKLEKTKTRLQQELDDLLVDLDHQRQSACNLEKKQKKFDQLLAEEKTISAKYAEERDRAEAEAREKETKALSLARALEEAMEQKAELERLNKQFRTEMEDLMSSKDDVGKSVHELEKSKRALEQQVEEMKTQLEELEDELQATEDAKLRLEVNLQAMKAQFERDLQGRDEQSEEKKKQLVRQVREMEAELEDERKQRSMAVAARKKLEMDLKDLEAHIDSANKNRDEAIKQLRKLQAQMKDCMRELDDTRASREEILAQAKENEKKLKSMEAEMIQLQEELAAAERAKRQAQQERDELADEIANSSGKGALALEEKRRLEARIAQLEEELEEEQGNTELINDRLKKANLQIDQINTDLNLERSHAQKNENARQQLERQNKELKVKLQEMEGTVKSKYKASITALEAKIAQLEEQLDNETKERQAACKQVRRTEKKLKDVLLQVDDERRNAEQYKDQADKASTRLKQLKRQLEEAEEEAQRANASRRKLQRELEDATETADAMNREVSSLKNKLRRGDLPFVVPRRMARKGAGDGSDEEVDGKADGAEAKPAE
Sequence of UniProt Q92508 (Q92508 whole entry): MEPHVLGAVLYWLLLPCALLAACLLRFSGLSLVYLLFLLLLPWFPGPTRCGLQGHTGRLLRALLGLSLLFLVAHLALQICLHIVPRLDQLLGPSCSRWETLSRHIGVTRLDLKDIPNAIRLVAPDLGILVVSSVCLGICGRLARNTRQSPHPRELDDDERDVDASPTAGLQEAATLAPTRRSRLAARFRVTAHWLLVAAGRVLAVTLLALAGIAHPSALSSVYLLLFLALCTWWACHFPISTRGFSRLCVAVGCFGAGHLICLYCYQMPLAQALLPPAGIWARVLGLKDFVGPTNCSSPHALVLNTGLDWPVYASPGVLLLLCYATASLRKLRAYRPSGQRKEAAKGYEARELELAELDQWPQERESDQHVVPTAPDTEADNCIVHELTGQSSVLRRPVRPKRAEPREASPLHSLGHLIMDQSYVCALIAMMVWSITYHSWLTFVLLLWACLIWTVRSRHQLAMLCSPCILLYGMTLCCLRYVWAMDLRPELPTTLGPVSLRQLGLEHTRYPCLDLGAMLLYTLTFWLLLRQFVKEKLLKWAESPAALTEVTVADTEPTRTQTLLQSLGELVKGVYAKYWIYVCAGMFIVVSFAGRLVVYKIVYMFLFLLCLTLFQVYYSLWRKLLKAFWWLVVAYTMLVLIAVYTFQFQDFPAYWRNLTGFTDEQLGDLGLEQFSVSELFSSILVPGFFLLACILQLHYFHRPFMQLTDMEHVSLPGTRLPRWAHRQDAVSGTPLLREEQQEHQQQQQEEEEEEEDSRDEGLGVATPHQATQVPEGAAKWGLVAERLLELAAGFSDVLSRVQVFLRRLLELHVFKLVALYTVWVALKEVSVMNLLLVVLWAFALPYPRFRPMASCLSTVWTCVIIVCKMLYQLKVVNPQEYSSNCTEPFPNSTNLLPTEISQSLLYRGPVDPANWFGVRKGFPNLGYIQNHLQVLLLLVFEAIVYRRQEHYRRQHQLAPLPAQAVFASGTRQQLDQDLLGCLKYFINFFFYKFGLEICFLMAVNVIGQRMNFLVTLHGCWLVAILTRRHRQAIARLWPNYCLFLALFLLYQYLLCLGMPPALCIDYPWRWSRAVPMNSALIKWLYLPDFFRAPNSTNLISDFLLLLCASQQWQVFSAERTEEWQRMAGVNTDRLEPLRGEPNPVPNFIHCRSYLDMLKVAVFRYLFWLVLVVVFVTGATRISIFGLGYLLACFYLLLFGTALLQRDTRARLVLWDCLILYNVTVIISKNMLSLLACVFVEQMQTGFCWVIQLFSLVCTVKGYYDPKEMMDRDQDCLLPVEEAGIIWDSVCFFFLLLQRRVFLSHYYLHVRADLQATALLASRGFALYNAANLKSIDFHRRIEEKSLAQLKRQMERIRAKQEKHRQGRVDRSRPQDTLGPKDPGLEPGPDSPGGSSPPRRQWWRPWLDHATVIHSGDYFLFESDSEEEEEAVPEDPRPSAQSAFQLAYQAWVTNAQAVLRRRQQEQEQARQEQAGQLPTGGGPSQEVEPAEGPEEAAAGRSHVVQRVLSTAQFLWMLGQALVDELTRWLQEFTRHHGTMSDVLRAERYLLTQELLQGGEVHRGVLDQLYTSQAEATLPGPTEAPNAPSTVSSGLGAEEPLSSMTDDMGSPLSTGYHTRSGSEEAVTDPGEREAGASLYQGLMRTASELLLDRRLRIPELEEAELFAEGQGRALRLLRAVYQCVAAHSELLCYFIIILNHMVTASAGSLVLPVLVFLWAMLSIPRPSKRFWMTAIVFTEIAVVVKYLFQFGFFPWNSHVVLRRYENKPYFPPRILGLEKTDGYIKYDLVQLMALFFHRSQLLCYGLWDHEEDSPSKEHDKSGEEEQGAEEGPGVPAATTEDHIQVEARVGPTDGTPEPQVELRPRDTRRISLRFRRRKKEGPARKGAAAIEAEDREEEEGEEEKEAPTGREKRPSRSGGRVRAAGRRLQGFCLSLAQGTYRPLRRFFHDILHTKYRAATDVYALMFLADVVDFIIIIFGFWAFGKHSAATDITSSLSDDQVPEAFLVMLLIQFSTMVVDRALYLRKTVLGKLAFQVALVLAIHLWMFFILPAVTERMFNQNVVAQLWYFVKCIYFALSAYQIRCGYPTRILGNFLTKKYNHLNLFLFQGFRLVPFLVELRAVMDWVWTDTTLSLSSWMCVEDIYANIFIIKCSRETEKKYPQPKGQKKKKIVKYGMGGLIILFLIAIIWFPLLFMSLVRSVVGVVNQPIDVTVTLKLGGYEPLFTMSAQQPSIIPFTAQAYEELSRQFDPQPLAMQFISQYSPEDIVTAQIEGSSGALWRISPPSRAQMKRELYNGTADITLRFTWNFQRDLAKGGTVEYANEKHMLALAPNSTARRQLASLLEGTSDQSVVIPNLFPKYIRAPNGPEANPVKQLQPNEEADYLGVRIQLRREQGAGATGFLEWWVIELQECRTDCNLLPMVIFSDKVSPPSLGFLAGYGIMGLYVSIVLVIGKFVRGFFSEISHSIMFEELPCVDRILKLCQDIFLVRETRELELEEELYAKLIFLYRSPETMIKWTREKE
Sequence of UniProt P60903 (P60903 whole entry): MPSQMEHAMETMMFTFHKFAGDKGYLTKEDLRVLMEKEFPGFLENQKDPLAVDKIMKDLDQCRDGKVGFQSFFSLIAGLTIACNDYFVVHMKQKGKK

| Target | lysine labeling ratio R10:1 |
| --- | --- |
| GPI (lysine site: K89) (UniProt P06744) | 1.12 (active) |
| HSPD1 (lysine site: K130) (UniProt P10809) | 4.23 (inactive) |
| EPHA2 (lysine site: K162) (UniProt P29317) | 5.99 (inactive) |
| UniProt P02533 (lysine site: K297) | 2.74 (inactive) |
| ATP6V0D1 (lysine site: K77) (UniProt P61421) | 1.33 (active) |
| PFAS (lysine site: K639) (UniProt O15067) | 1.58 (active) |
| CDK5 (lysine site: K33) (UniProt Q00535) | 6.8 (inactive) |
| PGK1 (lysine site: K30) (UniProt P00558) | 2.54 (inactive) |
| MYH9 (lysine site: K1338) (UniProt P35579) | 1.98 (active) |
| UniProt P05787 (lysine site: K325) | 12.1 (inactive) |
| RPL4 (lysine site: K294) (UniProt P36578) | 3.4 (inactive) |
| UniProt P52803 (lysine site: K166) | 0.58 (active) |
| TMEM30A (lysine site: K279) (UniProt Q9NV96) | 1.73 (active) |
| ITGA3 (lysine site: K897) (UniProt P26006) | 1.68 (active) |
| NEGR1 (lysine site: K180) (UniProt Q7Z3B1) | 1.72 (active) |
| UniProt Q15149 (lysine site: K1626) | 2.37 (inactive) |
| RDX (lysine site: K556) (UniProt P35241) | 1.52 (active) |
| RAB13 (lysine site: K107) (UniProt P51153) | 0.523 (active) |
| SERBP1 (lysine site: K76) (UniProt Q8NC51) | 1.17 (active) |
| TPM4 (lysine site: K44) (UniProt P67936) | 1.15 (active) |

| Target | lysine labeling ratio R10:1 |
| --- | --- |
| UniProt P02533 (lysine site: K405) | 7.37 (inactive) |
| UniProt P08240 (lysine site: K220) | 2.1 (inactive) |
| TSPAN6 (lysine site: K146) (UniProt O43657) | 1.28 (active) |
| ALDOA (lysine site: K14) (UniProt P04075) | 5.1 (inactive) |
| UniProt Q32P28 (lysine site: K437) | 1.13 (active) |
| CD109 (lysine site: K1018) (UniProt Q6YHK3) | 1.99 (active) |
| SEMA3C (lysine site: K616) (UniProt Q99985) | 5.77 (inactive) |
| ITGAV (lysine site: K149) (UniProt P06756) | 4.46 (inactive) |
| PIEZO1 (lysine site: K2372) (UniProt Q92508) | 1.09 (active) |
| UniProt P61981 (lysine site: K10) | 4.23 (inactive) |
| FLNB (lysine site: K2088) (UniProt O75369) | 2.27 (inactive) |
| UniProt Q8WXI7 (lysine site: K12309) | 6.26 (inactive) |
| RPL3 (lysine site: K155) (UniProt P39023) | 0.69 (active) |
| S100A10 (lysine site: K57) (UniProt P60903) | 2.66 (inactive) |
| CD44 (lysine site: K158) (UniProt P16070) | 4.38 (inactive) |
| FN1 (lysine site: K116) (UniProt P02751) | 5.35 (inactive) |
| ARPC3 (lysine site: K29) (UniProt O15145) | 1.49 (active) |
| DISP1 (lysine site: K908) (UniProt Q96F81) | 3.35 (inactive) |
| RPS3A (lysine site: K249) (UniProt P61247) | 1.8 (active) |
| MYH9 (lysine site: K202) (UniProt P35579) | 1.58 (active) |
